# Compound activity: PubChem, The Scripps Research Institute Molecular Screening Center
# hcDAF12 agonist = activates DAF-12 receptor from parasite H. contortus; activation, % at 6.8 µM; HEK293 hcDAF-12 lit1-tk-luc reporter, luminescence; 0% DMSO, 100% Δ7-dafachronic acid; actives 1.4% (n = 370,000);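 active = activation above the mean of all tested compounds plus 3 SD, cut at about 5.5% in these data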;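 also: 100% = response to 3 µM Δ7-dafachronic acid high control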
# hgDAF-12 ag = hgDAF-12 agonism, primary luciferase screen; HEK293 GAL4-hgDAF12 UAS-luciferase reporter, agonist luminescence; normalized to butyrate control; activation, % at 6.8 µM; actives 1.8% (n = 370,000);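 active = activation above a cutoff set at the mean of all screened compounds plus 3 SD, cut at about 10% in these data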;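 also: 0% = DMSO wells and 100% = sodium butyrate wells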
# FXN GAA850 act = frataxin GAA850 promoter activation; AID 540364; activation, % at 6 µM; actives 0.56% (n = 360,000); HEK293 lucGAA850 FXN promoter luciferase reporter, 24 h; percent of 10 µM SAHA response;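 active = activation above the average of all compounds screened plus 3 SD, cutoff fixed separately per campaign, cut at about 7.5% in these data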;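 also: 0% = DMSO wells and 100% = 10 µM SAHA wells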
# DAX1 inh-1 = DAX1 (NR0B1) inhibition, primary screen | HEK293T StAR-luciferase reporter, SF-1/DAX-1 repression relief | inhibition, % at 6.8 µM | actives 1.1% (n = 370,000) | AID 652010;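 active = inhibition above the mean over all tested compounds plus 3 SD, cut at about 3.6% in these data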;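 also: 0% = DAX-1 cells with DMSO and 100% = cells lacking DAX-1 with DMSO; higher inhibition means more luminescence from relief of DAX-1 repression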
# ssDAF-12 act = S. stercoralis DAF-12 activation, primary screen. activation, % at 6.8 µM. actives 1% (n = 370,000). HEK293 ssDAF-12/GRIP1 lit1-tk-luc reporter, luminescence; % of 3 µM dafachronic acid response;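 active = activation above the mean over all tested compounds plus 3 SD, cut at about 0.9% in these data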;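 also: 0% = DMSO-only wells and 100% = 3 µM delta7-dafachronic acid wells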
# DAX1 inh-2 = inhibitors of human orphan nuclear receptor DAX1 (NR0B1). HEK293 Gal4-DAX1 luciferase reporter, luminescence. inhibition, % at 6.75 µM. actives 0.99% (n = 340,000). AID 504766;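 active = inhibition above the mean over all tested compounds plus 3 SD, cut at about 4.2% in these data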;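 also: 0% = DAX1-transfected cells with DMSO and 100% = empty-vector control cells with DMSO; inhibition shows as a rise in luminescence from relieved DAX1 repression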
# Target sequence (P51843 207-470 limits assumed): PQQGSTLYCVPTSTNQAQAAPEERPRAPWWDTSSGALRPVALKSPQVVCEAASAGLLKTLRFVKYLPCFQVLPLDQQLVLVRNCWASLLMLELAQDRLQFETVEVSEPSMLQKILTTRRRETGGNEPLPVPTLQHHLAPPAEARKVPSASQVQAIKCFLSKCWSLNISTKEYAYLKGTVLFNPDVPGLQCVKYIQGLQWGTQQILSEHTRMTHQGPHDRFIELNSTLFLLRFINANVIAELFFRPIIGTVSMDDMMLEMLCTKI
# The depositor's hits bear a star; · = not tested or not shown. Sampled rows, rich in hits. Any-hit rate of the full collection: about 4.5%.
SMILES,hcDAF12 agonist,hgDAF-12 ag,FXN GAA850 act,DAX1 inh-1,ssDAF-12 act,DAX1 inh-2
Cc1ccc(NC(=O)CSc2nc(C)cc(=O)[nH]2)c(C)c1,-3,0,·,0,-1,·
CCOC(=O)Cc1cc(=O)n2[nH]c(-c3ccccc3)cc2n1,·,·,-2,·,·,0
CC(C)(C)NC(=O)c1ccc2c(c1)CCO2,0,0,0,0,-2,2
CCCCCCCCN1C(=O)[C@@H](CC(=O)N2CCOCC2)C[C@@]2(C(=O)OC)C1=C[C@H](COCc1ccccc1)O[C@@H]2C,-1,4,·,-1,-2,·
CCOC(=O)c1sc(=NC(=O)c2cccc(Br)c2)n(C)c1C,1,5,2,0,-1,1
C[C@H](O)[C@@H]1CN2CCc3c([nH]c4cccc(-c5ccccc5)c34)[C@@H]2C[C@@H]1N(C)C(=O)c1ccco1,-1,3,·,0,-1,·
O=C(NCc1ccc(C(=O)N2CCCN(Cc3ccccc3)CC2)cc1)c1cccc(Br)c1,-4,-1,·,-2,-2,·
CCCCOc1ccc(-c2csc(N)n2)cc1[N+](=O)[O-],2,11*,6,2,0,3
CCOc1ccc2nc(NS(=O)(=O)Cc3ccccc3)sc2c1,1,3,1,-1,0,10*
C[C@H](NC(=O)c1cc2cc(Cl)ccc2n1C)C(=O)N1CCC(C(=O)O)CC1,-1,-4,1,0,-1,1
Cc1ccccc1Cn1c(=O)n(Cc2ccco2)c(=O)c2ccccc21,-1,-1,4,-1,-2,4.5*
COc1ccc(NC(=O)Cc2c(Sc3ccccc3)c3ccccc3n2C)cc1,4,0,2,1,0,-1
CCOC(=O)C(Cc1ccccc1)NC(=O)CCc1c(C)nc2ncnn2c1C (stereo unspecified),5.7*,1,-1,0,-1,0
COc1cc(C(C)=O)ccc1OCC(O)CN(CCO)Cc1ccccc1 (stereo unspecified),0,-1,2,1,-1,7.2*
Cc1cc(NC(=O)Nc2ccc3c(ccn3C)c2)sn1,1,11*,4,1,-1,1
Cc1ccccc1NC(=O)NCCCCc1ccccc1,-3,0,1,0,0,0
O=C(O)c1cc(=O)c2c(Cl)cc(Cl)cc2[nH]1,0,2,1,0,-1,1
COc1ccc(Nc2ncnc3c2oc2ccccc23)cc1,5,12*,4,2,0,2
O=C(c1cc[n+]([O-])cc1)N1CCc2c([nH]c3ccccc23)C1c1ccccc1Cl (stereo unspecified),3,1,0,0,0,·
Cc1ccc(C(=O)/C=C/Nc2cccc([N+](=O)[O-])c2)o1,5.8*,11*,6,1,0,0
O=C(CSc1nc2ccccc2nc1N1CCOCC1)N1CCN(S(=O)(=O)c2cccc([N+](=O)[O-])c2)CC1,0,3,·,0,-2,·
Clc1cc(Cl)c2nc(N3CCOCC3)sc2c1,2,6,2,1,0,4.8*
N#Cc1cnn2c(N)c(-c3ccc(Cl)cc3)cnc12,-1,2,6,0,-1,0
Nc1c(C(=O)O)cnc2c(-c3ccc(Cl)cc3)cnn12,6.4*,12*,4,2,1.0*,0
O=C(NCC(c1ccco1)N1CCCC1)c1cc2ccccc2s1 (stereo unspecified),1,3,2,1,0.9*,1
SMILES,hcDAF12 agonist,hgDAF-12 ag,FXN GAA850 act,DAX1 inh-1,ssDAF-12 act,DAX1 inh-2
Cn1c(=O)n(C)c2cc(/C=N/NC(=O)c3ccc(Cl)cc3)ccc21,0,1,0,0,-1,4.6*
CC(=O)Nc1ccc(N2CCCCC2)cc1,-2,2,0,1,-1,0
Cc1noc(C)c1COc1ccc(CC(=O)NC2CCCCCC2)cc1,-1,-3,3,-1,-1,4.7*
Cc1cc(NC(=O)CCC(=O)N(c2ccccc2C)C(C(=O)NC2CCCC2)c2ccccc2)no1 (stereo unspecified),1,0,1,1,0,0
O=C(OCN1C(=O)c2ccccc2C1=O)c1ccc(Cl)nc1,-1,0,-1,0,-1,1
Cc1cc(C(=O)Nc2ccc(S(=O)(=O)N3CCCC3)cc2)no1,-1,1,-2,1,-1,-1
O=C(c1cnc2nc3ccccc3n2c1)c1cc(F)ccc1O,5.6*,7,4,3,0,0
Cc1cc(NC(=O)CC2Oc3ccccc3NC2=O)ccc1Br (stereo unspecified),0,-2,2,0,0,-1
Nc1nonc1-n1nnc(C(=O)N/N=C/c2cccc(F)c2)c1CN1CCCC1,0,-2,1,-1,-1,2
COc1ccc(OCC(=O)N/N=C2\CCCc3ccccc32)cc1,3,-3,-1,0,1.0*,-1
COc1ccc(-c2[nH]ncc2CN2CCN(Cc3cccs3)CC2)cc1F,0,-1,-3,0,-1,7.8*
O=C(NCc1ccccc1)c1nc2ccccc2s1,1,2,1,-1,-2,1
O=Cc1ccc2noc(-c3ccc(Cl)cc3)c2c1,6.5*,9,4,1,-1,0
CCCN1Cc2cccc(C(=O)Nc3ccc4c(c3)OCCO4)c2C1=O,1,2,-1,0,-1,4.6*
Cc1ccsc1/C=N\NC(=O)c1cc(C(C)(C)C)[nH]n1,2,11*,5,2,-1,2
O=C(CSc1nnnn1-c1cccc(O)c1)NC1CC1,3,3,1,1,0,0
Cc1ccc(NC(=O)Nc2cccs2)cc1,5,11*,2,1,0,0
O=C(Nc1cccc(-c2cnc3ccccc3n2)c1)c1ccco1,-1,1,-1,0,-1,0
CN(C)CC(O)COC(c1ccc(Cl)cc1)c1ccc(Cl)cc1 (stereo unspecified),1,1,2,0,-1,4.3*
CCN(CC)CCn1c(NC(=O)c2ccc(Cl)cc2)nc2ccccc21,5.7*,4,0,1,1.0*,0
COC(=O)c1sccc1NC(=O)Nc1ccc(Cl)c(Cl)c1,4,11*,5,1,0,4
